From PubChem BioAssay AID463173 (ICCB-Longwood Screening Facility, Harvard Medical School, 2010)
About 4,300 (8.3%) of roughly 52,000 compounds were called active. The sample holds actives, similar compounds and a random draw of the others, so the mix is not that of the screen. A number with no mark means an inactive call. Rule as the data show it: active = survival mostly below about 52% (no sharp cut-off); inactive = mostly above about 56%.

Each molecule was assayed on DeltatarO mutant (assay: growth inhibition of S. aureus wild type versus tarO mutant, primary screen, teichoic acid synthesis inhibitors, RN4220, OD600 (AID 463173)). Conditions: OD600, 18 h, active compounds read low, screened at 18.75 µg/mL (by protocol).
`CCc1ccc(CNC(=O)Cc2ccc(NC(=O)N3CCSc4ncccc43)cc2)cc1` was tested, and the survival was 94%.
In the case of `CCOc1ccc(S(=O)(=O)Nc2ccc3c(c2)CCCN3S(=O)(=O)c2ccc(C)cc2)cc1`, the survival was 88%.
In the case of `CCN(CC)CCCNC(=O)Cn1ncc2c3ccccc3n(Cc3ccccc3)c2c1=O`, the survival was 95%.
`CCOc1ccccc1C1Nc2ccccc2-c2nnc(SCc3ccccc3)nc2O1` (stereo not drawn) was tested, and the survival was 44% (active).
In the case of `COc1ccc(C(=O)CCC(=O)Nc2ccc(OC)c(Cl)c2)cc1`, the survival was 86%.
`CN1CCN(C(CNC(=O)C(=O)Nc2ccccc2)c2ccc3c(c2)OCO3)CC1` (stereo not drawn) gave a survival of 67%.
`Cc1ccc(CNC(=O)CSc2nc3ccccc3nc2Cc2ccc(C)cc2)cc1` was tested, and the survival was 71%.
`CCC(=O)N1c2ccc(S(=O)(=O)CCC(=O)NCc3cccc(OC)c3)cc2CC1C` (stereo not drawn) was tested, and the survival was 102%.
`CS(=O)(=O)c1ccc2nc(NC(=O)CN3C(=O)c4ccccc4C3=O)sc2c1` showed a survival of 85%.
For `COc1cc2nc(NCc3ccc(C)cc3)n3nc(-c4ccccc4)nc3c2cc1OC`, the survival was 61%.
In the case of `Cc1c(F)cccc1NC(=O)C1CCCN1S(=O)(=O)c1ccc(F)cc1` (stereo not drawn), the survival was 72%.
In the case of `Cc1ccc2oc(C(=O)Nc3c(C(=O)c4ccc(C)c(F)c4)oc4ccccc34)cc(=O)c2c1`, the survival was 58%.
For `CCC1CN(C(=O)Nc2cc(C)ccc2OC)c2cc(Cl)ccc2O1` (stereo not drawn), the survival was 44% (active).
In the case of `COc1ccc(CC(C(=O)O)c2ccccc2)cc1` (stereo not drawn), the survival was 65%.
In the case of `COc1cc(-c2ccno2)ccc1S(=O)(=O)N1CCN(c2cccc(Cl)c2)CC1`, the survival was -1% (active).
`CCOc1ccc(NC(=O)CSc2ncn[nH]2)cc1` was tested, and the survival was 67%.
With `COc1ccccc1CNC(=O)C1CCN(c2nc3ccc(Cl)cc3[nH]2)CC1` the survival was 25% (active).
Work on `O=C1CCCc2cc(S(=O)(=O)NCC3CCC(C(=O)Nc4ccccc4F)CC3)ccc2N1` (stereo not drawn) yielded a survival of 93%.
`CC(C)Cc1nn2c(=O)cc(COC(=O)c3ccc4c(c3)OCO4)nc2s1` showed a survival of 73%.
Molecule `CCc1ccc(CNC(=O)C2CCN(c3nnc(-n4c(C)ccc4C)s3)CC2)cc1` has a survival of 86%.
Molecule `Cc1ccc(/C=C/c2nc3ccccc3n2S(=O)(=O)c2cccc(Cl)c2)cc1` has a survival of 77%.
Molecule `Cc1cccc(CCNC(=O)c2ccc3c(c2)nc2n3CCCCC2)c1` has a survival of 77%.
`Cc1ccc(NC(=O)CN2C(=O)C(C)(C)c3cc(S(=O)(=O)N4CCCCC4)ccc32)c(Br)c1` showed a survival of 67%.
With `O=C(Nc1ccc(Cl)cc1)N1CCN(c2ccc3nnc(-c4ccc(F)cc4)n3n2)CC1` the survival was 68%.
For `CCOc1ccc(N2CC(c3nc4ccccc4n3Cc3cccc(C)c3)CC2=O)cc1` (stereo not drawn), the survival was 42% (active).
For `Cc1cccc(C(=O)Nc2nnc(S(=O)(=O)N3CCOCC3)s2)c1`, the survival was 58%.
`CCCCOC(=O)c1ccc(OC(=O)c2sc3ncn(Cc4ccccc4Cl)c(=O)c3c2C)cc1` was tested, and the survival was 90%.
In the case of `Cc1cc(F)ccc1NC(=O)CCSc1nc(-c2ccco2)cc(C(F)(F)F)n1`, the survival was 45%.
With `Cc1cc(C)cc(NS(=O)(=O)c2ccc3[nH]cc(C(=O)NC4CCCCC4)c(=O)c3c2)c1` the survival was 17% (active).
`O=C(Nc1ccc(Cl)cc1)c1cc2nc(-c3ccc4c(c3)OCO4)cc(C(F)(F)F)n2n1` showed a survival of 83%.
`CC1=C(C(=O)Nc2ccccc2)C(c2ccncc2)n2nc(SCc3ccccc3Cl)nc2N1` (stereo not drawn) gave a survival of 74%.
Molecule `Cc1nn(C(=O)COc2ccccc2Br)c(C)c1Sc1ccccc1` has a survival of 54%.
Molecule `Cc1ccc(NC(=O)c2cc(S(=O)(=O)NC3CCCCCC3)ccc2F)cc1F` has a survival of 92%.
With `CCN(CC)c1cc(C)nc2nc(-c3ccc(C)cc3)nn12` the survival was 43% (active).
In the case of `CN1CCN(c2oc(-c3ccc(COc4ccc(Cl)cc4)o3)nc2C#N)CC1`, the survival was 45% (active).
`CCC(Sc1nnc2c(n1)[nH]c1ccccc12)C(=O)Nc1ccccc1OC` (stereo not drawn) showed a survival of 56%.
In the case of `COc1ccc(C2=C(Nc3ccc(C)cc3C)c3ccccc3C2=O)cc1`, the survival was 71%.
For `Cn1cc(CN(C(=O)Nc2ccc(Cl)c(Cl)c2)C2CCCCC2)c2ccccc21`, the survival was 51%.
With `CCCCNC(=O)c1ccc2c(=O)n(Cc3ccc(OC)cc3)c(=O)[nH]c2c1` the survival was 68%.
`Cc1ccc(CNC(=O)c2nc(-c3ccc(Cl)cc3)n3c2CCCCC3)cc1` gave a survival of 89%.
`CCCCN(C)CCCNC(=O)C1CCN(S(=O)(=O)CC)CC1` showed a survival of 108%.
`O=C(Nc1ccc(F)cc1)c1csc2c1CCCCC2` was tested, and the survival was 63%.
In the case of `CCOC(=O)c1cc2oc(C)cc2n1CCCN1C(=O)c2ccccc2C1=O`, the survival was 0% (active).
`COCCCNC(=O)CCCn1c(=O)c2ccccc2n(CC(=O)Nc2ccc(C)cc2Cl)c1=O` showed a survival of 96%.
With `Cc1ccc(C(C)C)c(OCC(=O)N2CCC(c3nc4ccccc4o3)CC2)c1` the survival was 80%.
Molecule `O=C(Cn1c(=O)n(-c2ccccc2)c(=O)c2ccc(C(=O)NCc3ccc4c(c3)OCO4)cc21)Nc1ccc(Br)cc1` has a survival of 79%.
With `COc1cccc(/C=N/NC(=O)c2cccc(C)c2)c1O` the survival was 2% (active).
`Cc1ccc(C)c(NC(=O)Cn2c(=O)n(Cc3ccco3)c(=O)c3ccc(C(=O)NC4CCCC4)cc32)c1` showed a survival of 95%.
`Cc1cc(=O)[nH]c2nnc(SCC(N)=O)n12` was tested, and the survival was 69%.
For `Cc1ccc(-c2onc(C)c2C)cc1S(=O)(=O)NCc1ccc(N(C)C)cc1`, the survival was -2% (active).
`CCS(=O)(=O)N1CCc2cc(C(=O)NCc3ccc(C)cc3)ccc21` was tested, and the survival was 82%.
In the case of `CCOc1ccc(CCNC(=O)CCc2c(C)nc3cc(-c4ccccc4OC)nn3c2C)cc1`, the survival was 50% (active).
`CCOC(=O)/C(C#N)=C\C1=C(N2CCCC2)CC(C)(C)OC1` showed a survival of 91%.
For `O=C(CCS(=O)(=O)c1nc(-c2ccc3c(c2)OCO3)cc(C(F)(F)F)n1)Nc1ccc(F)c(Cl)c1`, the survival was 23% (active).
With `CCN(CCCNC(=O)CSc1cc(=O)n(CC)c2ccccc12)c1cccc(C)c1` the survival was 38% (active).
Work on `O=c1c(S(=O)(=O)c2ccccc2)cn(Cc2cccc(F)c2)c2cc(N3CCOCC3)c(F)cc12` yielded a survival of 78%.
For `CCn1c(=O)n(-c2ccc(F)cc2)c(=O)c2sc3ccccc3c21`, the survival was 88%.
In the case of `COc1ccc(-c2cc(=O)oc3c4c(ccc23)OCN(Cc2cccc(OC)c2)C4)cc1`, the survival was 38% (active).
Work on `COC(=O)c1ccccc1NC(=O)c1ccc(COc2ccccc2Cl)o1` yielded a survival of 63%.
`COc1cccc(-n2cc(C(=O)Nc3cccc(C(F)(F)F)c3)c3ccccc3c2=O)c1` showed a survival of 61%.
`Cc1cccc(CC(=O)Nc2c(C(=O)Nc3cccc(F)c3)oc3ccccc23)c1` was tested, and the survival was 57%.
For `CCCNc1nc2c(c(=O)n(C)c(=O)n2C)n1CC(O)COc1ccccc1` (stereo not drawn), the survival was 62%.
`O=C(Cn1ccn(-c2ccc(F)cc2)c(=O)c1=O)Nc1ccc(F)cc1` was tested, and the survival was 60%.
In the case of `COc1ccc2oc(=O)c(C(=O)NCCc3c(C)[nH]c4c(C)cccc34)cc2c1`, the survival was 47% (active).
`COc1ccc(CCNS(=O)(=O)c2ccc(N3CCCCS3(=O)=O)cc2)cc1OC` was tested, and the survival was 69%.
With `O=C(c1ccc2c(c1)N(Cc1cccc(Cl)c1)C(=O)c1ccccc1S2(=O)=O)N1CCCC1` the survival was 115%.
In the case of `COc1ccc(-c2cc(C(F)(F)F)n3nc(C(=O)Nc4cccc(Cl)c4C)cc3n2)cc1`, the survival was 70%.
With `O=C(CCC(=O)N1CC2CCCN2c2ccccc21)NCc1cccc(Cl)c1` (stereo not drawn) the survival was 37% (active).
